Over roughly 33,000 sequences, “E-score (-0.5 to 0.5)” has its median near -8e-05; the highest 2% begin near 0.23. This excerpt belongs to a sample that is enriched for the highest values.
The sequences below were run against T1, Nrg2 (UniProt P38082) (assay: PBM E-score (8-mer binding enrichment) (E-score (-0.5 to 0.5)); higher = stronger / more preferred TF binding). Conditions: protein concentration: 100 nM; construct: GST-full length.
T1 sequence: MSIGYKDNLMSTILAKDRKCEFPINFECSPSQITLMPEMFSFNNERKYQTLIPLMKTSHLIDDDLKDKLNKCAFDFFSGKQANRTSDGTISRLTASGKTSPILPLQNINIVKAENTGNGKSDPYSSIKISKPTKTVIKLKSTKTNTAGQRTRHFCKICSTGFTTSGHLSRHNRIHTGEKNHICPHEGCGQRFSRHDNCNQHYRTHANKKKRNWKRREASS
Description: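 Universal 'all 10-mer' protein binding microarrays (Agilent AMADID 015681) probed with GST-tagged S. cerevisiae TFs (full-length or DBD) made by in vitro transcription/translation (PURExpress), about 100-200 nM. Bound TF was detected with fluorescent anti-GST. Each ungapped 8-mer (which stands for itself and its reverse complement) is scored by the PBM enrichment score (E-score), a modified Wilcoxon-Mann-Whitney statistic from -0.5 to +0.5, computed with the Universal PBM Analysis Suite. Scale: above 0.35 generally sequence-specific binding.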

Sequence	PBM E-score
CATCTTAA	0.251
ATGCGCAA	0.182
CGAATGAG	0.0496
CGGCCGCA	0.0157
AGCCTGCA	0.0137
ATACCGGA	-0.222
ACAGTGGT	0.0526
GAATATGA	-0.0524
GCGAATAA	0.18
CCTTTAGA	-0.136
AATGTTGA	-0.019
AAGTAATA	-0.00088
ACCCGCGA	0.174
CCACTGTA	0.064
CTGAACGA	-0.166
AAGGTGCG	-0.0555
GGCAGAAC	0.088
ATTGCACC	0.0876
AGGGCCCA	0.359
ACAGCTTC	-0.102
GATCTCAA	0.115
ACAACGGA	0.242
ACGAAACA	0.0539
ACTAACGA	0.00448
AGCTGGCG	-0.158

Sequence	PBM E-score
TAATCGAA	0.176
CATGGGGA	0.135
GAGATACA	0.296
CAGGTGGG	-0.0155
ATCATAAG	-0.085
GCTCATTA	-0.058
ATAGGACA	-0.118
ACGGAAAT	0.244
AGCTAGCT	0.244
TATACAAA	0.148
CTCTAGCC	-0.283
ACTTTAAG	0.243
AATACAAC	0.185
CGCAAGGC	0.203
GGCGCTAA	-0.0159
CGGGACCG	-0.0394
GGGCATAA	0.109
CATGGCCC	-0.066
ACGTGAGA	-0.11
ATATTATG	0.304
ACCCTGAT	0.249
CTATTTCA	0.164
ACTCAGGC	0.00622
GCTAACCA	-0.172
GAATGAGA	0.114

Sequence	PBM E-score
CTGGGGTC	0.015
GGTCTTAA	-0.301
AAGGGTAG	0.0465
ACCCTAAC	0.116
TAAAGCCA	0.0522
GTAGTCTA	-0.118
CGCGCGTC	0.262
CCCGAAAA	0.129
CCTTAGAA	-0.0241
GACCCTCA	-0.116
AGGCAAGA	-0.0756
CAAATGGA	-0.0362
AAGAAGCC	0.162
ACCGACAA	0.0162
ACCTACAT	0.00858
GCCGCAAA	0.157
ATTATACG	0.252
ATTAATTA	0.117
CGCACAAG	0.0299
ACATTAAA	0.143
AGCTTACA	0.128
CCGCGCGG	0.368
GGGGACTA	-0.0994
GCAAGAGA	-0.12
ACCCGCTG	-0.133

Sequence	PBM E-score
ATATCGCA	-0.0927
ATAAATAC	0.283
CTTCGTTC	-0.00176
CCCCTGCA	-0.00126
ATTCATAG	0.155
GGGTAGGA	-0.0916
CGCACAAA	0.257
CGCATGCG	0.0387
GAGAGAAC	-0.0345
ATATAAAG	0.0638
CGATCTCC	-0.0956
ATGCGCAT	0.368
TGCCCACA	-0.0506
ACAGACAC	-0.0421
ATATAGTA	0.155
AGTGAATC	0.0226
CGGTTGAA	0.101
ATATCCGA	0.235
ACGAGTAT	0.0482
AGGCGCCC	-0.0716
CTCAGGGC	0.157
AACTTTGG	-0.0393
AGACAGCT	0.12
GGATAGCA	0.0845
CTTACTAA	0.0213

Sequence	PBM E-score
ATGAAGTG	0.235
CTCCTGAC	0.0802
CCCTGAAG	0.208
CAGATTAC	-0.0348
ATAGATCG	0.0393
CACGCGAA	-0.135
TCCATCGA	-0.021
AACCTATG	-0.101
CCTCGAGC	0.267
TGGAACAA	0.155
ATGCGACA	0.0603
CGGGTCAG	0.023
AGGCATAT	-0.0234
GCTCGAAC	0.191
CTTTACTA	0.26
AGGGTACC	0.0534
ACCCTGTG	0.289
ATGCTTTA	-0.178
ATCAAAAG	0.00066
ACCCTGCT	0.0589
ATCATTAA	0.171
GTACTAAA	0.121
AACGCGAG	0.092
ACGCGATA	0.0412
ATTAATCA	0.171

Sequence	PBM E-score
CGCAGTGA	-0.0744
GTTTGCGA	0.0803
GATGCTCA	-0.12
ATTTCGCC	0.0633
AAGCCACA	-0.101
CCATATCA	0.00491
GAACTCGA	0.0868
AGGGGGCC	-0.189
TGAGTCAA	0.0756
CATTAATA	0.155
AGAAGCCC	-0.0779
CAGCCAGC	-0.115
ATATCGAC	0.255
GGCGTCGA	0.148
AATATTCA	0.144
CCTCGCGA	0.179
GAATAATA	0.238
AACGCGCG	0.319
CTATCATA	0.125
CACCTCAG	-0.11
AATATATG	0.225
AAGGATTC	-0.124
GGTATTTA	0.0832
AGTATATG	0.129
ATAGGGAC	0.139

Sequence	PBM E-score
CTCATAGA	-0.061
ATTTTCCC	0.124
ATTTCCAG	0.0415
CCTCGAGA	0.156
GCAGGGAA	0.238
ACTTGAAA	-0.108
AAAACGGC	0.112
AAAGTAGT	0.0374
TACCCTCA	0.00099
CCAACCCA	-0.242
ACCCTAGT	-0.0371
CGAGGAAC	0.269
GAACAAAC	0.323
CGATATTA	0.23
CAAATGCC	-0.0811
ACGAACGA	0.0396
ATATGACA	0.244
AATGGAAC	0.108
AGGCTAGC	-0.223
CCCCCTCA	-0.379
CAGAAAGG	0.0423
ATAATCCG	0.0659
CAACCGCC	0.0219
ACCAGCAA	0.245
CTTGAAGC	-0.0505

Sequence	PBM E-score
CCTCTAGC	-0.0815
AAGATTCA	0.0877
ATGGCGCC	0.0356
CCTGACTA	0.172
TAAATATA	0.144
GCCGTCTA	-0.0529
ATTGATTG	0.142
ACCCCTGG	0.0828
CGATTATA	0.138
CCTTTCCG	-0.116
ACCCGCGG	0.275
ATAAAAAG	0.257
ACTAGGAA	-0.094
AAGTGAGC	-0.0445
TAATGATA	0.243
CAGTACGA	0.206
GCGCACGC	-0.0951
CAAATATC	0.256
ATTGCAAG	0.137
AACGCGGA	0.0806
CTCCCTTA	-0.202
ATGGAATC	0.267
ATTTCGTA	0.0258
CGGCGCGC	0.256
ACAGGGGC	0.0717

Sequence	PBM E-score
AATTGGGC	-0.0483
AGACAATA	0.204
AAACTGCG	-0.0689
TCCCAAAA	0.0584
CCGCCCGG	-0.003
CTTGGAAA	0.0285
AGGGTCCG	0.374
AGGGCCCG	0.0729
AAGATACA	0.171
CCATGCAG	0.155
CCAGATAC	-0.0175
TCCTGAAA	-0.0476
GCGGACAA	0.15
AGCCTGGG	-0.159
GGACAAAA	0.159
AATAAATA	0.246
ATGTTCTC	-0.0462
AATAAAGT	0.252
AGGCCGGG	-0.266
CGAACAAA	0.279
AGGAGCAC	0.0739
CGCTTGAG	-0.0135
ATTGATAC	0.274
CAGGGTTA	0.0393
CGGTAGAC	0.0168

Sequence	PBM E-score
ATATAAAT	0.252
CACTGAGG	-0.124
CAATCGAC	-0.102
ATATTGCA	0.113
TAGTTTCA	0.258
CCAGGGTA	0.304
TGCGCTAA	0.0259
AATTCGCC	0.167
GATTAATA	0.29
AGTAGTTG	0.253
TGACATCA	0.232
TCTGCAAA	-0.0511
AAGAGCAT	-0.0179
ACAGGCTC	-0.159
CACAGCGC	0.156
ATCTCTCC	0.0215
GCAATACC	0.176
CAGGGGTC	0.302
AGACCCTC	0.0175
AGCGTTAT	-0.0753
TCGACAGA	-0.105
CTGGCGCA	-0.117
CAGGGTTC	0.387
CATGGTCC	0.0356
CGACGAAA	0.0993

Sequence	PBM E-score
ACGAGTAA	0.244
ATCCAGGC	0.0212
TCCAGCAA	-0.151
CGACATCA	0.0768
ATTTACAA	0.0879
GCTCGAGA	-0.131
CAAGGGTC	0.376
ATAATCGG	0.246
GGTCTAGA	-0.109
ACAGACAG	0.255
CCGCCCCG	0.309
CGAGTTTA	0.0171
AAATCTTG	0.0495
ATAGGGGG	-0.364
ATAATATG	0.198
GCAACTAA	0.288
ACCAACAA	0.245
CTTCTCTA	-0.137
ATTGTCGA	0.0199
CAATTCGC	0.277
ACTCCTCA	-0.24
CTTTGTTC	0.0376
GAGGTCCA	-0.0725
AAGATAGC	0.0443
CCGTTCAG	0.00062

Sequence	PBM E-score
ATAATACG	0.18
AAATCACT	0.124
AACAATAT	0.266
ACCCGTGG	-0.111
TATCTCAA	0.267
GTTATTCA	0.105
AGTCTTTC	-0.0294
AGCGATCG	0.24
ATTATACA	-0.00719
AGTCAAGG	-0.174
AATATAAT	0.0957
ATAATCCC	0.24
ATTCAGGA	0.117
GCGCTGGA	0.0138
CGAGGAAA	0.0442
GCCACGGA	-0.0858
GCAAAACC	0.0964
TAGCGTGA	0.0132
ACAACATA	0.268
AGGAACAC	0.131
CAACCGCG	0.271
TAGTAAGA	0.107
AACGAAAT	0.251
ACTCGCCT	0.063
CATCGAGG	0.0813

Sequence	PBM E-score
GATAAATC	0.023
ATTTCTCG	0.285
CAATTGCA	-0.0952
CGGCAGAA	0.154
AGCTAGCG	0.00875
CGGCGCCG	0.25
GCGCTTCC	-0.0589
ATTTCGGG	0.037
ACCCTAGA	0.284
ATCCTTGC	-0.0413
CATACTAG	0.248
ATCCAAAT	0.0165
AGCACAAC	0.0937
CTCCGAAA	-0.0954
AAATATTC	0.127
AGCGCGGC	0.0579
AGGCCGCC	-0.0684
ATGCCTGA	-0.126
GGTTCAAA	0.0475
CCCTGAAC	0.282
ATAGAAGA	-0.158
AGTTTCGA	0.0135
TAACTCGA	0.294
ATGATGAA	0.31
ATCATTTC	0.242

Sequence	PBM E-score
CGTACTTA	0.115
CACCATGA	-0.00138
ATTATTCA	0.23
ACCCCGGG	-0.056
AGGGGCAT	0.00378
ACGCGATC	0.146
ACTCGCGC	0.0455
TGCCAACA	0.0266
AACATCGG	-0.137
CACACCAA	0.063
AAGACCCT	0.291
AAAAGGGC	0.12
AACTACTA	0.296
GAATATCA	0.0654
ACCCCTTA	0.178
ATTATTCC	0.0891
CGTAGATA	-0.0208
AAGTCTAT	-0.0746
CACTAATA	0.133
AGCGGATA	-0.042
GAGCTCGA	0.183
GACCCTGC	0.331
